Test results from the supplement of paper PMC10849652.
Targets with a hit are over-represented here; the source holds about 7,900 in all. About 0.6% of all pairs of compound and target were hits. Values without a mark were called inactive.

Columns and labels:
Test in all cases: log2 fold change, soluble protein after heating vs DMSO (PISA); higher = thermal stabilisation; K562 cells, 10 uM, 30 min; active = over 0.2 and 3.5 SD of the protein, either way, in both replicates (recomputed)
bafetinib = compound: Cc1ccc(NC(=O)c2ccc(CN3CC[C@H](N(C)C)C3)c(C(F)(F)F)c2)cc1Nc1nccc(-c2cncnc2)n1 [bafetinib]
Procedure, shortened: (§1)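 Soluble protein was quantified by TMTpro 16plex LC-MS/MS after channel sums were equalised. It was obtained as the supernatant after 21,000xg for 90 min from pooled aliquots of K562 cells (2×10^6 cells/mL, 10 μM compound, 30 min) heated for 3 min across 48°C-58°C and extracted in PBS with 0.5% NP-40 at 4°C. Thermal stability values are relative to control samples and come from duplicates. They are given as log2 fold changes.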

[1] = compound: Cc1cccc(CC(=O)N2CCc3c2ccc(-c2cn(C)c4ncnc(N)c24)c3F)n1
Procedure, shortened: as §1

nilotinib = compound: Cc1cn(-c2cc(NC(=O)c3ccc(C)c(Nc4nccc(-c5cccnc5)n4)c3)cc(C(F)(F)F)c2)cn1 [nilotinib]
Procedure, shortened: as §1

[2] = compound: Cc1nc(Nc2n[nH]c3c2CN(C(=O)N[C@H](CN(C)C)c2ccccc2)C3(C)C)c2sccc2n1
Procedure, shortened: as §1

dasatinib = compound: Cc1nc(Nc2ncc(C(=O)Nc3c(C)cccc3Cl)s2)cc(N2CCN(CCO)CC2)n1 [dasatinib]
Procedure, shortened: as §1

[3] = compound: Cc1ncc(-c2ccnc(Nc3ccc(S(C)(=O)=O)cc3)n2)n1C(C)C
Procedure, shortened: as §1

[4] = compound: Cn1cc(-c2ccc3c(c2)CCN3C(=O)Cc2cccc(C(F)(F)F)c2)c2c(N)ncnc21
Procedure, shortened: as §1

[5] = compound: Cn1cc(-c2ccc3nnc(C(F)(F)c4ccc5ncccc5c4)n3n2)cn1
Procedure, shortened: as §1

tipifarnib = compound: Cn1cncc1[C@@](N)(c1ccc(Cl)cc1)c1ccc2c(c1)c(-c1cccc(Cl)c1)cc(=O)n2C [tipifarnib]
Procedure, shortened: as §1

mubritinib = compound: FC(F)(F)c1ccc(/C=C/c2nc(COc3ccc(CCCCn4ccnn4)cc3)co2)cc1 [mubritinib]
Procedure, shortened: as §1

[6] = compound: NC(=O)Nc1cc(-c2cccc(F)c2)sc1C(=O)N[C@H]1CCCNC1
Procedure, shortened: as §1

[7] = compound: NC(=O)c1cnc(N[C@@H]2CCCC[C@@H]2N)nc1Nc1cccc(-n2nccn2)c1
Procedure, shortened: as §1

[8] = compound: NC1(c2ccc(-c3nc4ccn5c(=O)[nH]nc5c4cc3-c3ccccc3)cc2)CCC1
Procedure, shortened: as §1

[9] = compound: NCC(=O)Nc1ccc(-n2nc(C(F)(F)F)cc2-c2ccc3c(ccc4ccccc43)c2)cc1
Procedure, shortened: as §1

entinostat = compound: Nc1ccccc1NC(=O)c1ccc(CNC(=O)OCc2cccnc2)cc1 [entinostat]
Procedure, shortened: as §1

vorinostat = compound: O=C(CCCCCCC(=O)Nc1ccccc1)NO [vorinostat]
Procedure, shortened: as §1

citarinostat = compound: O=C(CCCCCCNC(=O)c1cnc(N(c2ccccc2)c2ccccc2Cl)nc1)NO [citarinostat]
Procedure, shortened: as §1

silmitasertib = compound: O=C(O)c1ccc2c(c1)nc(Nc1cccc(Cl)c1)c1ccncc12 [silmitasertib]
Procedure, shortened: as §1

[10] = compound: O=C1NC(=O)C(c2cnc3ccccn23)=C1c1cn2c3c(cc(F)cc13)CN(C(=O)N1CCCCC1)CC2
Procedure, shortened: as §1

[11] = compound: c1cc(OCCN2CCCCC2)cc(-c2n[nH]c3ccc(-c4nnc[nH]4)cc23)c1
Procedure, shortened: as §1

Sequence of UniProt P43897 (P43897 whole entry, looked up): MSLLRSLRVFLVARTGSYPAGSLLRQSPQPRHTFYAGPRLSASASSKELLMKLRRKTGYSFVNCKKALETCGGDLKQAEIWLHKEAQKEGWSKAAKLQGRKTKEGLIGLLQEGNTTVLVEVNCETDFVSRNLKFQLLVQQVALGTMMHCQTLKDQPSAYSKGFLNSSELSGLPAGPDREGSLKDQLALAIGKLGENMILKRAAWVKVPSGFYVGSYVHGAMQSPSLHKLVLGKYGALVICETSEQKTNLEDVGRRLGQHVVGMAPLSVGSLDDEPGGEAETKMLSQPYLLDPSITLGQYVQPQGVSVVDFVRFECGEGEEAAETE
Sequence of UniProt Q9NYU2 (Q9NYU2 whole entry, looked up): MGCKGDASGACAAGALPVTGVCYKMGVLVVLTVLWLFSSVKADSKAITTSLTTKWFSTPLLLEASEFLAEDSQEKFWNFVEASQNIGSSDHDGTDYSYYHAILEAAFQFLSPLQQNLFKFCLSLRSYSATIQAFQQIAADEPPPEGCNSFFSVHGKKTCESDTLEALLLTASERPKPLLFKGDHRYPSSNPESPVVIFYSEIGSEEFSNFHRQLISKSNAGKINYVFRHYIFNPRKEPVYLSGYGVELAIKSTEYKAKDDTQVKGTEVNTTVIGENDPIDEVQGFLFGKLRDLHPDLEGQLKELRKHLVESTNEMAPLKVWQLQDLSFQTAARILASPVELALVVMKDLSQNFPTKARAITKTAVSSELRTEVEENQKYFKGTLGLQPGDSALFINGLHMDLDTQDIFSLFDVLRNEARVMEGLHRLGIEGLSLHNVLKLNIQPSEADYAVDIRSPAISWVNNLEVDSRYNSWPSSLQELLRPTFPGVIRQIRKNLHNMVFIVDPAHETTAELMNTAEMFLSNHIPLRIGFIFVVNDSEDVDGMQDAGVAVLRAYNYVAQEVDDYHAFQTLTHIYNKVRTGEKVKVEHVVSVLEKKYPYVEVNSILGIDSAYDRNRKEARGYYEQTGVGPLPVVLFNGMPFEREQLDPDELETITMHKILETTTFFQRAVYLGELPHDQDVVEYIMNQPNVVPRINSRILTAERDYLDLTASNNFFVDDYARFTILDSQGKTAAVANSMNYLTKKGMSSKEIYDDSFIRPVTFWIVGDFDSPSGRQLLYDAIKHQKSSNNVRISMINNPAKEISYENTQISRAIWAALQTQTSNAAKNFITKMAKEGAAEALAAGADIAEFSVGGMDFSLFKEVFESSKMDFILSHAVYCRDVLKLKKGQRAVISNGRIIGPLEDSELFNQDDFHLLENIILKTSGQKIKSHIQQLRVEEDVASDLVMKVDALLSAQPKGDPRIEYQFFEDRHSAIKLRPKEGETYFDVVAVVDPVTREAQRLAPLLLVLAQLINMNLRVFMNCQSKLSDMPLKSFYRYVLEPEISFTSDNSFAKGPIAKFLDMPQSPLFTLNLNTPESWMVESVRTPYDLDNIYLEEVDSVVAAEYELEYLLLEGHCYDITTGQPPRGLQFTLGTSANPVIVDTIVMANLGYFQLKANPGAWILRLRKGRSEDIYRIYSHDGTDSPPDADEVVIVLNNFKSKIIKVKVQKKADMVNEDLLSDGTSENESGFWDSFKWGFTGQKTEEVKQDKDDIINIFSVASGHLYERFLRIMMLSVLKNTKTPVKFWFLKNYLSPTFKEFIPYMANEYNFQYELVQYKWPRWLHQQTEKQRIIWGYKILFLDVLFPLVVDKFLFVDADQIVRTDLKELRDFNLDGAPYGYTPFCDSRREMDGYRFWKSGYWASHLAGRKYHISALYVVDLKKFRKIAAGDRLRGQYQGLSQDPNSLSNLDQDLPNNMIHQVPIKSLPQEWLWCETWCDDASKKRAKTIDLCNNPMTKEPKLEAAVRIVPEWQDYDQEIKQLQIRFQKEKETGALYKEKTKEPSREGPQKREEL
Sequence of UniProt Q9BUB7 (Q9BUB7 whole entry, looked up): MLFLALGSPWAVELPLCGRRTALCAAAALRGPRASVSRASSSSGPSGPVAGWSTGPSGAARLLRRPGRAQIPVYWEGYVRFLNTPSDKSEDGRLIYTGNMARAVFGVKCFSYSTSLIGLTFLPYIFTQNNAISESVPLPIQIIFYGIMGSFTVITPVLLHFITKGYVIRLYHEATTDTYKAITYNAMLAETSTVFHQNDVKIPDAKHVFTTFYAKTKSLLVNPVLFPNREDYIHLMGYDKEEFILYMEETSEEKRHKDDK
Sequence of UniProt O43617 (O43617 whole entry, looked up): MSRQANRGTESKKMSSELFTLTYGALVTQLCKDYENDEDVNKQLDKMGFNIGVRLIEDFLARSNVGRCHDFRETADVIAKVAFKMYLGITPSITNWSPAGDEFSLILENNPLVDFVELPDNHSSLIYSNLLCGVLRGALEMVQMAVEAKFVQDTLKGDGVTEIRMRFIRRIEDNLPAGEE
Sequence of UniProt Q8N4H5 (Q8N4H5 whole entry, looked up): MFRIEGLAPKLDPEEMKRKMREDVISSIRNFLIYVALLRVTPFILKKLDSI
Sequence of UniProt Q9Y385 (Q9Y385 whole entry, looked up): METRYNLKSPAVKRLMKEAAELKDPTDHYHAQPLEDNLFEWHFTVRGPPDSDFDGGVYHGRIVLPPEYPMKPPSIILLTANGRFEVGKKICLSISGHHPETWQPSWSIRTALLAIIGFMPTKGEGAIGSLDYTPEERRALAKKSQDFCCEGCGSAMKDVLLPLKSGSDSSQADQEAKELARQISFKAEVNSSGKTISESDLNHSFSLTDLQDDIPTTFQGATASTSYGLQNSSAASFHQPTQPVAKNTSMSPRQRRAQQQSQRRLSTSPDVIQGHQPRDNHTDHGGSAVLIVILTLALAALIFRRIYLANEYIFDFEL
Sequence of UniProt A0PJW6 (A0PJW6 whole entry, looked up): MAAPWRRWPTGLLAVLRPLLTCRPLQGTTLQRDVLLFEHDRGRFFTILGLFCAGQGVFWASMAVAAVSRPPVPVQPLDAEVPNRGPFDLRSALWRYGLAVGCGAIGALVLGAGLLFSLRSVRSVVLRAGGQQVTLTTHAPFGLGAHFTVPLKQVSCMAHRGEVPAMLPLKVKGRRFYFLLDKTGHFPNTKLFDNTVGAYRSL

Target	log2 fold change (bafetinib)	log2 fold change [1]	log2 fold change (nilotinib)	log2 fold change [2]	log2 fold change (dasatinib)	log2 fold change [3]	log2 fold change [4]	log2 fold change [5]	log2 fold change (tipifarnib)	log2 fold change (mubritinib)	log2 fold change [6]	log2 fold change [7]	log2 fold change [8]	log2 fold change [9]	log2 fold change (entinostat)	log2 fold change (vorinostat)	log2 fold change (citarinostat)	log2 fold change (silmitasertib)	log2 fold change [10]	log2 fold change [11]
TOMM5 isoform 2 (UniProt Q8N4H5)	-0.141	-0.114	0.079	0.004	-0.004	-0.079	0.062	0.217	0.107	0.038	-0.053	0.002	-0.083	0.084	0.067	-0.117	0.039	-0.043	-0.158	0.099
WDR61 (UniProt Q9GZS3)	-0.01	-0.033	-0.018	0.029	0.007	-0.075	0.023	0.012	-0.01	0.075	-0.013	-0.058	-0.102	-0.069	-0.052	0	0.028	-0.005	-0.045	-0.057
UBE2J1 (UniProt Q9Y385)	0.108	0.023	-0.076	-0.09	-0.028	-0.189	-0.053	0.003	-0.056	0.132	0.031	-0.038	0.07	0.017	-0.077	-0.019	0.041	0.042	-0.375 (active)	-0.09
TMEM223 (UniProt A0PJW6)	-0.156	-0.005	0.032	0.033	-0.052	-0.079	-0.025	0.038	0.013	0.044	-0.087	-0.14	-0.1	0.071	-0.02	0.096	-0.031	0.019	0.05	-0.036
UGGT1 (UniProt Q9NYU2)	-0.005	-0.007	-0.015	0.016	-0.007	-0.036	-0.017	-0.001	-0.026	-0.043	0.028	-0.025	-0.06	0.017	-0.001	-0.004	0.047	0.01	-0.025	-0.035
TSFM (UniProt P43897)	0.091	-0.087	0.062	-0.217	-0.143	0.039	0.033	0.033	0.013	-0.36 (active)	-0.068	0.03	-0.05	-0.076	0.162	0.016	0.181	0.11	-0.043	0
TRAPPC3 (UniProt O43617)	-0.033	0.003	-0.007	-0.023	-0.021	-0.001	0.025	0.041	-0.047	0.035	0.017	-0.056	-0.145	-0.058	0.022	0.004	0.038	0.032	0	-0.048
TMEM70 (UniProt Q9BUB7)	-0.141	0.026	0.028	-0.003	-0.094	0.018	0.06	0.023	-0.02	0.017	-0.058	-0.125	-0.162	-0.137	0.005	0.031	0.047	0.019	-0.045	-0.003
